Assay outcomes deposited in PubChem BioAssay by National Center for Advancing Translational Sciences (NCATS).
Vaccinia Venus – qHTS for Stage-Specific Inhibitors of Vaccinia Orthopoxvirus: Venus Reporter Primary qHTS; Vaccinia virus Venus reporter expression, fluorescence; Potency, µM (top dose mostly 36.5 µM), most hits filed as inhibitors; 0.46% of 330,000 active; AID 720580, 2013; calls by dose curve; tested in A549 cells; also: nearly all actives have a fitted effect of over 30% in size
MARV entry inh – qHTS for inhibitors of binding or entry into cells for Marburg Virus; 1.8% of 300,000 active; Potency, µM (highest dose often 37.8 µM), usual class: inhibitors; Marburg virus pseudotyped entry inhibition, cell reporter; calls by dose curve; tested in HEK293 cells
Vaccinia mCherry – qHTS for Stage-Specific Inhibitors of Vaccinia Orthopoxvirus: mCherry Reporter Primary qHTS. Vaccinia virus mCherry reporter infection, fluorescence. Potency, µM (titrated, usually from 36.5 µM), actives largely listed as inhibitors. 0.63% of 310,000 active; calls by dose curve; tested in A549 cells; also: nearly all actives have a fitted effect of over 35% in size
FMDV antiviral – High Throughput Screening for Foot and Mouth Disease Virus Antivirals | FMDV antiviral cell-based qHTS | Potency, µM (highest dose often 57.9 µM), most hits filed as inhibitors | 1.2% of 410,000 active; calls by dose curve; tested in HEK293T cells; also: read-out not given here; nearly all actives have a fitted effect of over 45% in size
LASV entry inh – qHTS for Inhibitors of binding or entry into cells for Lassa Virus | 1.2% of 300,000 active | Potency, µM (top dose mostly 37.9 µM), most hits filed as inhibitors | AID 540256, 2011 | Lassa virus pseudotype entry inhibition, cell reporter; calls by dose curve; tested in HEK293 cells; also: nearly all actives have a fitted effect of over 50% in size
HCV inhibitor – qHTS Assay for Inhibitors of Hepatitis C Virus (HCV); Huh7.5.1 HCVcc-Cre infection, luciferase reporter, 44 h; 3.4% of 340,000 active; Potency, µM (top dose mostly 41.8 µM), most hits filed as inhibitors; active = well fitted inhibition curve with a large enough effect; inconclusive = small, poorly fitted or top-dose-only effect, or another doubt; inactive = no such curve, though single readings can be large or run the other way
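Infectious HCVcc-Cre (~0.5 moi) was added to cells just after compound, with cells seeded 4 h earlier at 1,000 per well. Luciferase activity after 44 h culture reported infection; substrate was incubated 15 min at room temperature before reading.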
Hits are given with their value; - = inactive; ? = inconclusive; . = not tested or not shown. Hits are enriched below; roughly 5.3% of the tested compounds scored in any of these assays.

SMILES	Vaccinia Venus	MARV entry inh	Vaccinia mCherry	FMDV antiviral	LASV entry inh	HCV inhibitor
COc1cccc(C(=O)Nc2nnc(-c3ccc(OC)cc3OC)s2)c1	-	-	-	-	.	10µM
CN(C)CC(CCCCC(CN(C)C)C(=O)c1ccccc1)C(=O)c1ccccc1 (centres undefined)	.	.	.	?	.	8.91µM
COc1cccc(CN2CCC(c3nnc(SCC4CCCO4)n3C)CC2)c1O (centres undefined)	-	.	-	-	.	.
CN1CCN(c2ncc3c(n2)CCN(Cc2ccccc2Cl)C3)CC1	-	.	-	-	-	.
CC(=O)Nc1nc(C)c(-c2csc(Nc3ccc(O)cc3)n2)s1	.	4.6µM	.	-	?	10µM
CN(C)S(=O)(=O)Oc1cccc(C(=O)Nc2ccc(Cl)cc2)c1	.	?	.	-	15µM	10µM
CN1C(=O)C(=Cc2ccc(Sc3ccccc3)o2)C(=O)N(C)C1=O	-	-	-	-	-	-
CCc1nc(N2CCN(C(=O)c3ccco3)CC2)c(C#N)c2c1COC(C)(C)C2	-	-	?	-	?	22µM
COc1ccc(-c2ccc(/C=C3/C(=N)N4C(C)=CSC4=NC3=O)o2)c([N+](=O)[O-])c1	-	-	-	39.8µM	-	-
CCOC(=O)N/N=C/c1ccc(N(CC)CC)cc1O	?	?	?	-	4.47µM	3.55µM
CCOc1ccc(/C=C2\SC(=S)N(CCC(=O)O)C2=O)cc1	-	?	-	0.32µM	-	-
C[C@]12CCC3[C@@H](CC[C@@H]4C[C@H](O)CC[C@]34C)[C@@H]1CCC2=O (some centres undefined)	-	.	-	-	.	-
COc1ccc(N2CCN(C(=O)c3cc4c(=O)n(Cc5cccnc5)ccc4nc3C)CC2)cc1	-	.	-	-	-	.
O=C(NC1CCCCC1)C(c1ccncc1)N(Cc1ccccc1)C(=O)c1ccc(-c2ccccc2)[nH]1 (centres undefined)	.	?	.	-	?	13µM
CCOC(=O)c1sc(NCc2ccco2)c(-c2nc3ccccc3s2)c1N	-	-	.	-	-	10µM
COc1ccc(OC)c(C2=Nn3c(nnc3-c3ccco3)SC2)c1	.	-	.	-	-	?
O=C(CCN1C(=O)/C(=C/c2ccccc2)SC1=S)N1CCCCCC1	-	-	-	-	?	?
CCNc1nc(NC(C)C)nc(N(C#N)CCOc2ccccc2)n1	-	-	-	-	-	22.4µM
CC(C)C[C@H]1CNC(=S)N1CC1CCCN1C[C@H](Cc1ccc(O)cc1)N1C[C@H](Cc2ccccc2)N(CC2CCCCC2)C1=S (some centres undefined)	-	.	?	-	.	11.2µM
O=C(OCC(=O)N1CCCC1)c1cc([N+](=O)[O-])ccc1Cl	-	-	-	10µM	-	-
CCCc1cc(=O)oc2c(C)c(OCC(=O)NC3CCN(Cc4ccccc4)CC3)ccc12	.	.	.	-	.	6.31µM
Cc1cccc(CS(=O)(=O)c2ncc(Cl)c(C(=O)Nc3nc4ccc(F)cc4s3)n2)c1	?	-	?	15.8µM	?	.
COc1ccc2c(c1)CO[C@H]([C@H](O)CO)[C@H]2C=CC#Cc1ccc(C(C)(C)C)cc1	.	-	.	.	.	.
CCn1c(=O)c([N+](=O)[O-])c(NCCc2ccc(OC)c(OC)c2)c2ccccc21	-	?	-	22µM	?	?
Cn1cnc([N+](=O)[O-])c1S(=O)(=O)c1cccc(Cl)c1	.	-	.	25µM	-	?
SMILES	Vaccinia Venus	MARV entry inh	Vaccinia mCherry	FMDV antiviral	LASV entry inh	HCV inhibitor
C/C=C(\C)C(=O)NCCN1Cc2ccccc2OC(c2ccccc2OC)C1 (centres undefined)	-	.	-	-	.	.
CCOC(=O)C1(CC2CC2)CCN(Cc2ccc(OC)cc2F)CC1	-	10µM	-	?	?	?
O=C(c1cc(N2C(=O)C3C4CCC(C4)C3C2=O)ccc1Cl)N1CCN(c2ccc(F)cc2)CC1 (centres undefined)	-	?	-	32µM	-	?
CN(C)CCCN1C(=O)c2cccc3c([N+](=O)[O-])ccc(c23)C1=O	-	1.84µM	-	?	?	?
O=C(NCc1cccnc1)c1cnn(-c2nccc(-c3cccs3)n2)c1C1CC1	-	.	-	-	.	.
COc1ccccc1NC(=O)COC(=O)c1c(C)nn(-c2ccccc2)c1C	.	.	.	-	.	14µM
C[n+]1c(-c2ccccc2)cc2c(=Cc3ccc([N+](=O)[O-])cc3)c3ccccc3n21	-	?	-	?	10µM	?
CC(C)Oc1ccccc1-c1nc(SCC(=O)c2ccc(F)cc2)n[nH]1	-	?	-	-	-	.
O=C(Nc1ccc(N2CCN(C(=O)c3ccc(Cl)cc3)CC2)cc1)c1ccc([N+](=O)[O-])o1	?	?	-	?	-	10µM
CCCC(=O)Nc1nnc(SCc2cc(=O)c3cc(C)ccc3[nH]2)s1	-	.	-	?	-	.
Cc1ccc(N2C(=O)c3ccccc3C2=O)cc1	-	-	-	-	-	-
Cc1cc2c(cc1C)N[C@]1(C[C@H]3CCCC(=O)N4CC[C@@H](C1)[C@@H]34)C(=NC1CCCCC1)N2	-	.	-	.	.	.
COc1cc([C@@H](NC(=O)C(F)(F)F)C2CCCCC=C2c2ccccc2)cc(OC)c1OC (some centres undefined)	.	-	.	.	-	.
Cc1ccc(NC(=O)CCc2c(C)nc3ncnn3c2C)cc1Cl	-	-	-	-	?	.
CC1(C)S[C@@H]2[C@H](NC(=O)COc3ccccc3)C(=O)N2[C@@H]1C(=O)OCc1cccc2cccnc12	-	.	-	.	.	.
COc1cccc2c1cc1c(=O)n(CC(=O)N3CCN(c4ccc(Cl)cc4)CC3)nc(C)n12	-	-	-	-	.	.
COC(=O)c1c(NC(=O)/C(C#N)=C/c2ccccc2)sc2c1CCC2	-	.	-	-	-	.
CCOc1ccc(NC(=O)CSC2=C(C#N)[C@H](c3ccc4c(c3)OCO4)CC(=O)N2)cc1	.	-	.	.	.	.
O=C(NCCc1ccccc1)c1nn(-c2ccccc2F)nc1CO	-	-	-	-	-	.
Cc1ccc(S(=O)(=O)N(C)C[C@@H]2Oc3ccc(NS(C)(=O)=O)cc3CC(=O)N([C@H](C)CO)C[C@@H]2C)cc1	-	.	-	-	.	2.82µM
Cc1cc(NC(=O)Nc2cccc([N+](=O)[O-])c2)no1	.	.	.	-	.	-
COC(=O)Cn1c(=O)c2c(nc3n2CCCN3Cc2ccccc2)n(C)c1=O	-	-	-	-	-	-
CC1Cc2cc(-c3csc(NC(=O)Cc4ccccc4)n3)ccc2N1S(C)(=O)=O (centres undefined)	?	10µM	?	.	?	0.71µM
C=CCN(c1ccccc1)S(=O)(=O)c1cccc(C(=O)Nc2nc3ccccc3[nH]2)c1	-	?	-	22µM	-	-
COc1ccc(C(=O)NCS(=O)(=O)c2ccc(C)cc2)cc1	.	-	.	-	-	-
Nc1nc(N)c(S(=O)(=O)c2ccccc2)c(Nc2ccccc2)n1	-	?	-	-	-	.
COc1ccc([C@H]2CC(=O)c3sc(N)nc3C2)cc1	.	-	.	.	.	.
COc1cccc(CN2CCc3ccc(NC(=O)CCc4ccc(C)cc4)cc3C2)c1O	.	.	.	?	.	11µM
